# Laboratory results: article PMC12820563, “FoxP3 forms a head-to-head dimer in vivo and stabilizes its multimerization on adjacent microsatellites”
# Over roughly 16,000 sequences, “rpm ratio (pull-down/input)” has its median near 0.94; the highest 2% begin near 1.7. This excerpt belongs to a sample that is enriched for the highest values.
# Target: T1, MBP-FoxP1dN (Mus musculus, UniProt P58462 326-579)
# T1 sequence: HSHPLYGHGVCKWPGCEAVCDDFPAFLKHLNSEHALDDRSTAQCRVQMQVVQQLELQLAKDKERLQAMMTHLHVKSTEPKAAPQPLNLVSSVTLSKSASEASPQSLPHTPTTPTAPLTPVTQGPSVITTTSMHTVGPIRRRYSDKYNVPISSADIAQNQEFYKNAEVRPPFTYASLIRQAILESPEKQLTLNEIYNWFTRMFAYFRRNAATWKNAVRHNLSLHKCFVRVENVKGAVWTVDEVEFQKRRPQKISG
# Assay: PD-seq (MBP pull-down with sequencing); 20 mM Tris-HCl pH 7.5, 100 mM NaCl, 1.5 mM MgCl2, 0.4 uM protein, 0.1 uM dsDNA library, 30 min, room temperature, amylose pull-down; high values mean tight binding
# Conditions: protein: recombinant; tags: His6-MBP; chain copies: 2; dsDNA, one strand shown
# In short: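 Protein and DNA were mixed at 0.4 µM and 0.1 µM and held for 30 min at room temperature in Tris pH 7.5 buffer with NaCl and MgCl2; the protein was a His6-MBP-tagged, N-terminally truncated mouse FoxP3 or FoxP1 fragment from E. coli, and the DNA a Klenow-filled double-stranded degenerate library. Amylose resin captured the complexes, which were washed three times. Binding is read as reads-per-million enrichment of pull-down versus input after Illumina sequencing, with replicates pooled.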
row,Sequence,binding signal
1,GATGATTGTTCTCCCAGCTGATGAATTCAAGATATCGAGTAAACAAATTTTCCTAATCTTTCTGTTCAAGCGCCATCTAC,0.908 RPM ratio (pull-down/input)
2,GATGATTGTTCTCCCAGCTGATGAATTGTTTTCCTCGAGTAAACAAATTTTCCTAATCTTTCTGTTCAAGCGCCATCTAC,2.36 RPM ratio (pull-down/input)
3,GATGATTGTTCTCCCAGCTGATGAATTGCTTAGGTCGAGTAAACAAATTTTCCTAATCTTTCTGTTCAAGCGCCATCTAC,1.02 RPM ratio (pull-down/input)
4,GATGATTGTTCTCCCAGCTGATGAATTGGTTTGTTCGAGTAAACAAATTTTCCTAATCTTTCTGTTCAAGCGCCATCTAC,1.13 RPM ratio (pull-down/input)
5,GATGATTGTTCTCCCAGCTGATGAATTTTTGTGGTCGAGTAAACAAATTTTCCTAATCTTTCTGTTCAAGCGCCATCTAC,1.23 RPM ratio (pull-down/input)
6,GATGATTGTTCTCCCAGCTGATGAATTATCTGATTCGAGTAAACAAATTTTCCTAATCTTTCTGTTCAAGCGCCATCTAC,0.984 RPM ratio (pull-down/input)
7,GATGATTGTTCTCCCAGCTGATGAATTGGTGCATTCGAGTAAACAAATTTTCCTAATCTTTCTGTTCAAGCGCCATCTAC,1.35 RPM ratio (pull-down/input)
8,GATGATTGTTCTCCCAGCTGATGAATTCGTCCTATCGAGTAAACAAATTTTCCTAATCTTTCTGTTCAAGCGCCATCTAC,0.835 RPM ratio (pull-down/input)
9,GATGATTGTTCTCCCAGCTGATGAATTAAGCGCATCGAGTAAACAAATTTTCCTAATCTTTCTGTTCAAGCGCCATCTAC,1.27 RPM ratio (pull-down/input)
10,GATGATTGTTCTCCCAGCTGATGAATTTTCTGTATCGAGTAAACAAATTTTCCTAATCTTTCTGTTCAAGCGCCATCTAC,1.08 RPM ratio (pull-down/input)
11,GATGATTGTTCTCCCAGCTGATGAATTTTGACAATCGAGTAAACAAATTTTCCTAATCTTTCTGTTCAAGCGCCATCTAC,1.26 RPM ratio (pull-down/input)
12,GATGATTGTTCTCCCAGCTGATGAATTGGAAGCGTCGAGTAAACAAATTTTCCTAATCTTTCTGTTCAAGCGCCATCTAC,0.893 RPM ratio (pull-down/input)
13,GATGATTGTTCTCCCAGCTGATGAATTACAAGGTTCGAGTAAACAAATTTTCCTAATCTTTCTGTTCAAGCGCCATCTAC,1.09 RPM ratio (pull-down/input)
14,GATGATTGTTCTCCCAGCTGATGAATTGTTAAACTCGAGTAAACAAATTTTCCTAATCTTTCTGTTCAAGCGCCATCTAC,1.1 RPM ratio (pull-down/input)
15,GATGATTGTTCTCCCAGCTGATGAATTGTTATCATCGAGTAAACAAATTTTCCTAATCTTTCTGTTCAAGCGCCATCTAC,1.73 RPM ratio (pull-down/input)
16,GATGATTGTTCTCCCAGCTGATGAATTGATATTATCGAGTAAACAAATTTTCCTAATCTTTCTGTTCAAGCGCCATCTAC,1.92 RPM ratio (pull-down/input)
17,GATGATTGTTCTCCCAGCTGATGAATTTGCTGTATCGAGTAAACAAATTTTCCTAATCTTTCTGTTCAAGCGCCATCTAC,1.16 RPM ratio (pull-down/input)
18,GATGATTGTTCTCCCAGCTGATGAATTCTAAACATCGAGTAAACAAATTTTCCTAATCTTTCTGTTCAAGCGCCATCTAC,2.07 RPM ratio (pull-down/input)
19,GATGATTGTTCTCCCAGCTGATGAATTTGTGTCATCGAGTAAACAAATTTTCCTAATCTTTCTGTTCAAGCGCCATCTAC,1.48 RPM ratio (pull-down/input)
20,GATGATTGTTCTCCCAGCTGATGAATTTTTGTTTTCGAGTAAACAAATTTTCCTAATCTTTCTGTTCAAGCGCCATCTAC,2.71 RPM ratio (pull-down/input)
21,GATGATTGTTCTCCCAGCTGATGAATTAGTGTCGTCGAGTAAACAAATTTTCCTAATCTTTCTGTTCAAGCGCCATCTAC,0.949 RPM ratio (pull-down/input)
